Screening data as filed in PubChem BioAssay.
BAZ2B inh: inhibitors of human BAZ2B bromodomain | Q9UIF8 | AlphaScreen BAZ2B-H3K14Ac peptide displacement | Potency, µM (highest dose often 114 µM), without a hit: at the top dose activity change, negative = inhibition, usual class: inhibitors | 4.4% of 360,000 active; note: % is set by controls: 0 for no effect and ±100 for the full control effect; nearly all actives have a fitted effect of over 60% in size
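Complex of BAZ2B and biotin-H3K14Ac (50 nM apiece) forms over 30 min at RT, then faces library compounds up to 110 uM for another 30 min; AlphaScreen beads added, 20 min dark incubation, luminescence read.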
G9a inh: blocks human histone lysine methyltransferase G9a; AID 504332; G9a H3K9 monomethylation, AlphaScreen, 2 h; Q96KQ7; 8.8% of 350,000 active; Potency, µM (series often up to 102 µM), for the others: top-dose activity, negative = inhibition, usual class: inhibitors; note: % is set by controls: 0 for no effect and ±100 for the full control effect; nearly all actives have a fitted effect of over 75% in size
Target sequence (Q96KQ7 913-1193 limits assumed): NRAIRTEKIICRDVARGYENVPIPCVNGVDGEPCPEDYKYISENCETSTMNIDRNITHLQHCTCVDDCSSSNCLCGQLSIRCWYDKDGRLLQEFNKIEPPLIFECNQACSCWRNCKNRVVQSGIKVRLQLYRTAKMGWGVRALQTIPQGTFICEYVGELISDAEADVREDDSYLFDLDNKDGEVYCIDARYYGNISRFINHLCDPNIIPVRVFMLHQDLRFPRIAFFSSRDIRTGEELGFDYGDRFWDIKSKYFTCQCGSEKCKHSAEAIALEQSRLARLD
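Compounds were preincubated with 20 nM G9a for 15 min, after which biotinylated H3K9 peptide (500 nM) and SAM (20 uM) started a 2 h room-temperature reaction. Monomethylated product was quantified by antibody-based AlphaScreen chemiluminescence.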
HP1b binding inh: blocks HP1-beta chromodomain binding to methylated histone tails | AlphaScreen HP1-beta / biotin-H3K9me3 peptide binding | Potency, µM (highest dose often 114 µM), for the others: top-dose activity change, negative = inhibition, hits mostly inhibitors | 0.56% of 390,000 active; note: nearly all actives have a fitted effect of over 70% in size
Target sequence (P83916 whole entry, looked up): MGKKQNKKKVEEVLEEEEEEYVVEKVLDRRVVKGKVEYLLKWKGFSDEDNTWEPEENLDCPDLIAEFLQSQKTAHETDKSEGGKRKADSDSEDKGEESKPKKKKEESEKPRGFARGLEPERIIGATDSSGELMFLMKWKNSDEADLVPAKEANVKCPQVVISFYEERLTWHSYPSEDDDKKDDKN
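AlphaScreen: HP1-beta (50 nM) preformed 30 min with biotin-H3(1-18)K9me3 peptide (50 nM) in PBS pH 7.4, 0.01% Tween-20. Compound added for 30 min at RT, then streptavidin donor/nickel chelate acceptor beads (10 ug/mL) for 30 min.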
PLK1 PBD block: blocks phosphopeptide binding to human PLK1 polo-box domain | P53350 | Plk1 PBD binding of FITC phosphopeptide, fluorescence polarization | Potency, µM, for the others: max response, negative = inhibition, most hits filed as inhibitors | 2.8% of 360,000 active; note: series mostly up to about 57 µM; % is set by controls: 0 for no effect and ±100 for the full control effect; nearly all actives have a fitted effect of over 65% in size
JMJD2A Tudor inh: inhibitors of human JMJD2A Tudor domain. 4.4% of 390,000 active. Potency, µM (doses to about 114 µM), for the others: at the highest dose activity change, negative = inhibition, most hits filed as inhibitors. AlphaScreen JMJD2A-Tudor / H3K4me3 peptide binding. O75164; note: % is set by controls: 0 for no effect and ±100 for the full control effect; nearly all actives have a fitted effect of over 50% in size
Sfp PPTase inh: blocks B. subtilis Sfp PPTase activity; Q9F4F7; Biochemical Sfp PPTase activity, qHTS; Potency, µM, inactives show largest response in the series, negative = inhibition, most hits filed as inhibitors; 3.5% of 310,000 active; AID 1490;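 note: the enzyme is Sfp with the accession as filed and its product quenches rhodamine fluorescence; 0% = enzyme reaction without inhibitor and -100% = no enzyme wells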
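Step 1, compound plus 15 nM Sfp-PPTase, 15 min, room temperature. Step 2, add rhodamine-CoA (5 uM) and BHQ-2-YbbR (12.5 uM). Step 3, read 525/598 nm fluorescence at 0 and 30 min.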
The depositor's hits bear a star; ? = inconclusive; / = no result shown; [ ] = another dose, or the depositor's remark. This is a sample that favours compounds with a hit; in the whole collection about 12% have one here. Calls come from the whole dose curve; as a rule, active = well fitted curve in the direction sought with a large enough effect; inconclusive = small, poorly fitted or top-dose-only effect, or another doubt; inactive = no such curve, though single readings can be large; an effect the other way counts as inactive or inconclusive. Potency is the fitted concentration of half-maximal effect.

SMILES	BAZ2B inh	G9a inh	HP1b binding inh	PLK1 PBD block	JMJD2A Tudor inh	Sfp PPTase inh
COc1cccc(CN2CCNC(=O)C2CC(=O)NCc2cc(C(C)C)no2)c1 (stereo not drawn)	2%	50µM*	28%	-3%	-1%	3%
CCN1CCCC1CNC(=O)c1cc2c(-c3ccc(Cl)cc3)nn(C)c2s1 (stereo not drawn)	-27%	79µM*	4%	-4%	-34%	6%
CN(Cc1ccccc1N1CCCC1)C(=O)c1cc2ccccc2o1	/	/	?	2%	40µM*	/
C/C(N)=C(/C#N)C(=O)COC(=O)c1ccc(O)cc1	-6%	-1%	21%	4%	-5%	3%
COc1ccc(OC2C=CC(c3ccccc3)OC2CO)cc1 (stereo not drawn)	/	/	/	/	/	-30%
Cc1ccc(O)c(/C=N/NC(=O)CN2CCCC2)c1	50µM*	27%	55%	1%	71µM*	8%
COc1ccc(C(c2nnnn2Cc2cccs2)N2CCN(c3ccc(F)cc3)CC2)cc1OC (stereo not drawn)	?	?	?	21µM*	45µM*	-3%
CCN(c1ccccc1)S(=O)(=O)c1ccc(OC)c(NC(=O)CNCCc2ccccc2)c1	32µM*	?	50µM*	-15%	0.89µM*	16%
COc1cc2c(cc1OC)C1=C(C#N)CN(C3CCCCC3)CN1CC2	?	45µM*	14%	-5%	?	-13%
Cc1ccnc(NS(=O)(=O)c2ccc(NC(=O)C3COc4ccccc4O3)cc2)n1 (stereo not drawn)	-22%	2%	?	7.5µM*	18µM*	16%
O=C(Oc1ccc(C(=S)N2CCOCC2)cc1)c1ccc(Br)cc1	-6%	-6%[59 µM]	49%	1%	-3%	1%
CNC(=O)c1c[nH]c2ccc(S(=O)(=O)Nc3cccc(Cl)c3C)cc2c1=O	-35%	-9%[12.7 µM]	14%	/	-19%	/
COC(=O)c1sc(NC(=S)NC(=O)c2ccc(F)cc2)nc1C	-21%	-1%[59 µM]	/	/	/	4%
COc1ccc(NC(=O)C2=C(C)Nc3c(C(=O)Nc4ccc(C)cc4)cnn3C2c2cccc(Cl)c2)cc1 (stereo not drawn)	12%[57.1 µM]	-6%[59 µM]	24%	/	5%	/
Cc1cccc(/C=C/C(=O)c2ccc(NC3=NCCCS3)cc2)c1	?	?	-16%	-15%	45µM*	-14%
COc1ccc(CC(=O)NCc2ccccc2)cc1	11%	39%	-15%	3%	-21%	11%
CC(=O)c1ccc(OCC(=O)OCC(=O)NCc2ccco2)cc1	-1%	-17%[12.7 µM]	40%	0%	4%	/
O=C(CCc1nc2ccccc2c(=O)[nH]1)Nc1nnc(SCc2ccccc2)s1	2%	-40%	11%	2%	-8%	/
CCC(C(=O)O)N1C(=O)/C(=C/C(C)=C/c2ccccc2)SC1=S (stereo not drawn)	?	?	?	24µM*	?	?
CCOc1ccc(NC(=O)CSc2nc3ccsc3c(=O)n2CCCCCC(=O)O)cc1	-3%	-5%[59 µM]	54%	-9%	-11%	/
CCCn1c(=O)c2ccccc2n2c(SCc3cc(=O)oc4ccc5ccccc5c34)nnc12	-1%	?	45%	-7%	?	-14%
O=C(Nc1ccc(C2=NCCN2)cc1)c1ccc(C(=O)Nc2ccc(C3=NCCN3)cc2)c(Cl)c1	-28%	25µM*	?	11%	56µM*	9%
c1cncc(CNc2ncncc2-c2cccnc2)c1	/	9%[0.501 µM]	/	/	/	3%
Cc1ccc(C(=O)CNc2ccc(Cl)cc2)cc1	?	?	17%	-12%	-23%	-3%
O=C(NCCCCc1ccccc1)C12CN(Cc3ccccc3)CC1C(c1ccc([N+](=O)[O-])cc1)=NO2 (stereo not drawn)	15%	?	14%	1%	?	28µM*
SMILES	BAZ2B inh	G9a inh	HP1b binding inh	PLK1 PBD block	JMJD2A Tudor inh	Sfp PPTase inh
C=CCOc1ccc(C(=O)/C=C2/C(=O)Nc3ccccc32)cc1	-39%	?	36%	-8%	-17%	13%
Cc1nc2c(C)cccn2c1/C(O)=C1\C(=O)C(=O)N(CCN(C)C)C1c1cccs1 (stereo not drawn)	/	/	14%	-9%	0%	/
O=C1NC(=S)S/C1=C1\Sc2ccccc2N1CCCS(=O)(=O)O	?	10µM*	?	?	17%[11.4 µM]	25µM*
Cc1ccc(CNC(=O)C23CN(Cc4ccccc4)CC2C(c2cccc([N+](=O)[O-])c2)=NO3)cc1 (stereo not drawn)	-5%	?	-3%	-13%	?	-9%
O=c1oc2ccccc2c(N2CCCC2)c1CN1CCCC1	-1%	56µM*	35%	0%	-11%	3%
O=C(NCc1cccs1)c1ccc(CSc2nc3ccncc3n2Cc2ccccc2)cc1	-3%	?	43%	/	-16%	/
CN1CCN(C2=C(Cl)C(=O)C(c3cnc(N4CCCCC4)s3)=C(Cl)C2=O)CC1	13%	9%[59 µM]	?	3.8µM*	4.5µM*	-10%
O=C(COC(=O)CCC(=O)c1ccc(F)cc1)Nc1ccc(N2CCOCC2)cc1	-7%	50µM*	30%	-1%	-12%	8%
Cn1nnc2c(N3CCN(c4ccc(F)cc4)CC3)ncnc21	-13%	-27%[59 µM]	12%	/	40µM*	/
O=C(Nc1ccc(F)cc1F)c1cncc(Br)c1	-23%	16%[12.7 µM]	29%	-2%	-13%	8%
O=C1NN=C2CCCCCC12 (stereo not drawn)	/	/	/	-5%	/	/
Cc1ccc(NC(=O)[C@@H](CC(C)C)NC(=O)[C@@H]2Cc3ccccc3CN2)cc1	-19%	?	49%	-18%	-25%	11%
COc1cccc(C2c3[nH]c4ccccc4c3CCN2Cc2cnc(C)s2)c1OC (stereo not drawn)	25µM*	1%	-11%	-10%	?	2%
COc1ccc(NC(C)=O)cc1NC(C)c1nc2sc(C)c(C)c2c(=O)[nH]1 (stereo not drawn)	?	?	-25%	-1%	-34%	?
CCC1C(=O)Nc2ccccc2N1C(=O)c1ccc(Cl)nc1 (stereo not drawn)	5%	31%	21%	-7%	100µM*	12%
O=C(/C=C/c1ccco1)OCc1nnc(-c2ccccc2)o1	50µM*	50µM*	6%	-6%	-26%	-16%
NC(=O)COc1ccc(C(=O)/C=C2/C(=O)Nc3ccccc32)cc1	-15%	79µM*	-4%	?	?	-6%
Fc1ccc(-[n+]2nc(Nc3ccccc3)sc2-c2c3ccccc3cc3ccccc23)cc1	5µM*	11µM*	?	-7%	16µM*	45µM*
O=C(CCN1C(=O)/C(=C\c2ccccc2Cl)SC1=S)Nc1cccnc1	?	33%	-20%	-11%	?	10%
CCCOc1cccc(C2C(C(=O)c3ccc(C)o3)=C(O)C(=O)N2CCN2CCOCC2)c1 (stereo not drawn)	-33%	45µM*	47%	-4%	-1%	2%
O=C(CSc1nnc(-c2cccnc2)o1)c1cc2ccccc2oc1=O	-6%	?	11%	-5%	-20%	?
